Values joined by “and” are separate entries in the source; they are usually repeats but may differ in a detail not shown here. Equal values may be shown once. Compounds without any hit were thinned out: in the full panel of roughly 83,000, 20% have a hit.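 Step 1: grow cells in 96-well plates. Step 2: add test compound at a single concentration. Step 3: incubate 48 h. Step 4: record percent growth.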 Active and inactive are the calls of the source. How the source made its calls: active means growth percent below 10; inactive means the rest.
What was measured:
Experiment in all cases: NCI-60 one-dose screen, 48 h (100 = growth as untreated, 0 = no growth, -100 = all killed)
Conditions in all cases: 10 µM unless noted
HCT-15 colon = tested on: HCT-15 colon
HT29 colon = tested on: HT29 colon
SNB-75 CNS = tested on: SNB-75 CNS
SNB-19 CNS = tested on: SNB-19 CNS
U251 CNS = tested on: U251 CNS
PC-3 prostate = tested on: PC-3 prostate
SK-MEL-5 melanoma = tested on: SK-MEL-5 melanoma
UACC-62 melanoma = tested on: UACC-62 melanoma
LOX IMVI melanoma = tested on: LOX IMVI melanoma
SK-MEL-28 melanoma = tested on: SK-MEL-28 melanoma
SK-MEL-2 melanoma = tested on: SK-MEL-2 melanoma
EKVX NSCLC = tested on: EKVX NSCLC
SN12C renal = tested on: SN12C renal
UO-31 renal = tested on: UO-31 renal
TK-10 renal = tested on: TK-10 renal
ACHN renal = tested on: ACHN renal
CAKI-1 renal = tested on: CAKI-1 renal
CCRF-CEM leukemia = tested on: CCRF-CEM leukemia
MOLT-4 leukemia = tested on: MOLT-4 leukemia
A498 renal = tested on: A498 renal

SMILES	growth (HCT-15 colon)	growth (HT29 colon)	growth (SNB-75 CNS)	growth (SNB-19 CNS)	growth (U251 CNS)	growth (PC-3 prostate)	growth (SK-MEL-5 melanoma)	growth (UACC-62 melanoma)	growth (LOX IMVI melanoma)	growth (SK-MEL-28 melanoma)	growth (SK-MEL-2 melanoma)	growth (EKVX NSCLC)	growth (SN12C renal)	growth (UO-31 renal)	growth (TK-10 renal)	growth (ACHN renal)	growth (CAKI-1 renal)	growth (CCRF-CEM leukemia)	growth (MOLT-4 leukemia)	growth (A498 renal)
Oc1ccc(/C=C/c2ccccc2)cc1	67.1% (inactive) and 68.2% (inactive)	104% (inactive) and 84.8% (inactive)	68.7% (inactive) and 83.4% (inactive)	84.1% (inactive) and 91.2% (inactive)	67.7% (inactive) and 53.5% (inactive)	70% (inactive) and 43.8% (inactive)	56.1% (inactive) and 55.7% (inactive)	56.3% (inactive) and 53.4% (inactive)	55.6% (inactive) and 68.9% (inactive)	97.5% (inactive) and 99.8% (inactive)	98.4% (inactive) and 98.8% (inactive)	76.9% (inactive) and 108% (inactive)	74.5% (inactive) and 72.4% (inactive)	17.8% (inactive) and 11.6% (inactive)	92.9% (inactive) and 65.1% (inactive)	17.3% (inactive) and 16.2% (inactive)	6.76% (active)	33.5% (inactive) and 33.3% (inactive)	61.6% (inactive) and 47.5% (inactive)	
CCCCCCCCCCCCCCCCOc1ccc(C)cc1	108% (inactive)	106% (inactive)	104% (inactive)	109% (inactive)	101% (inactive)	102% (inactive)	108% (inactive)	105% (inactive)	87.3% (inactive)	111% (inactive)	115% (inactive)	99.7% (inactive)	104% (inactive)	81.5% (inactive)	109% (inactive)	104% (inactive)	105% (inactive)	127% (inactive)	103% (inactive)	92.3% (inactive)
C1CCCCNCCC1	113% (inactive)	95.1% (inactive)	99.5% (inactive)	110% (inactive)	103% (inactive)	101% (inactive)	109% (inactive)	103% (inactive)	111% (inactive)	109% (inactive)	115% (inactive)	99.8% (inactive)	108% (inactive)	92.5% (inactive)	125% (inactive)	117% (inactive)	90.2% (inactive)	104% (inactive)	110% (inactive)	113% (inactive)
COc1c(/C(C)=N/N=c2sc(C(C)=O)nn2-c2ccc(Cl)cc2)c(Oc2ccccc2)c(OC)c2occc12	102% (inactive) and 92.6% (inactive)	108% (inactive) and 86.1% (inactive)	80.6% (inactive) and 90.1% (inactive)	96.1% (inactive) and 98.1% (inactive)	99.5% (inactive) and 97.2% (inactive)	102% (inactive) and 88% (inactive)	100% (inactive) and 103% (inactive)	96.1% (inactive) and 84.7% (inactive)	91.8% (inactive) and 96% (inactive)	112% (inactive)	111% (inactive) and 114% (inactive)	93.1% (inactive) and 99.8% (inactive)	104% (inactive) and 98.8% (inactive)	75.8% (inactive) and 72.3% (inactive)	124% (inactive) and 118% (inactive)	109% (inactive) and 101% (inactive)	82% (inactive) and 64.5% (inactive)	106% (inactive)	103% (inactive) and 89.3% (inactive)	100% (inactive) and 77.1% (inactive)
COc1ccc(NC(=S)Nc2ccccn2)cc1	98.6% (inactive)	107% (inactive)	152% (inactive)	98.9% (inactive)	93.6% (inactive)	97.2% (inactive)	98.9% (inactive)	103% (inactive)	89.8% (inactive)	110% (inactive)	94.6% (inactive)	96.5% (inactive)	100% (inactive)	93.7% (inactive)	102% (inactive)	97.7% (inactive)	89.3% (inactive)	90.8% (inactive)	91% (inactive)	
Nc1cc2c(cc1N)-c1ccccc1C2	85.9% (inactive) and 94.3% (inactive)	96.6% (inactive) and 105% (inactive)	71.4% (inactive) and 91.6% (inactive)	97.7% (inactive) and 115% (inactive)	89.9% (inactive) and 89.5% (inactive)	85% (inactive) and 105% (inactive)	95.7% (inactive) and 97.1% (inactive)	85.3% (inactive) and 109% (inactive)	97.5% (inactive) and 93.3% (inactive)	115% (inactive) and 116% (inactive)	86.3% (inactive) and 111% (inactive)	67.1% (inactive) and 68% (inactive)	75.7% (inactive) and 101% (inactive)	58.8% (inactive) and 73.1% (inactive)	108% (inactive)	82.6% (inactive) and 88.3% (inactive)	56.8% (inactive) and 79.8% (inactive)	18.9% (inactive) and 30.8% (inactive)	57.3% (inactive) and 79.8% (inactive)	88.2% (inactive) and 103% (inactive)
Cc1ccc(S(=O)(=O)Nc2ccc3cc([N+](=O)[O-])ccc3c2[N+](=O)[O-])cc1	71% (inactive) and 94.2% (inactive)	93.3% (inactive) and 114% (inactive)	80% (inactive) and 106% (inactive)	85.6% (inactive) and 96.2% (inactive)	82.1% (inactive) and 88.2% (inactive)	71.7% (inactive) and 73.4% (inactive)	86.1% (inactive)	44% (inactive) and 69.1% (inactive)	82% (inactive) and 97.3% (inactive)	89.7% (inactive) and 115% (inactive)	99.7% (inactive) and 87.5% (inactive)	86% (inactive) and 75.7% (inactive)	74.7% (inactive) and 91.6% (inactive)	47.1% (inactive) and 58.1% (inactive)	78.5% (inactive) and 101% (inactive)	71.2% (inactive) and 94.5% (inactive)		79.1% (inactive) and 39.4% (inactive)	82.8% (inactive) and 63% (inactive)	69.1% (inactive) and 83% (inactive)
CN(C)c1ccc2nc3ccc(N)cc3[n+](-c3ccccc3)c2c1	90.7% (inactive) and 18.7% (inactive)	32.5% (inactive) and 24.4% (inactive)	18.6% (inactive) and 52.4% (inactive)	12.3% (inactive) and 21.1% (inactive)	16% (inactive) and 3.13% (active)	22.2% (inactive) and 7.58% (active)	-5.68% (active) and -77.7% (active)	17% (inactive) and 13.4% (inactive)	28% (inactive) and 6.03% (active)	37.6% (inactive) and 30.9% (inactive)	58.2% (inactive)	27.8% (inactive) and 12.6% (inactive)	6.72% (active) and -36.4% (active)	62.1% (inactive) and 31% (inactive)	20.6% (inactive)	73.5% (inactive) and 30.8% (inactive)	94.2% (inactive) and -40.5% (active)	24.6% (inactive) and 13.7% (inactive)	23% (inactive) and 0.316% (active)	67.5% (inactive) and 41.8% (inactive)
CCOC(=O)Nc1nc2ccccc2[nH]1	102% (inactive) and 17.9% (inactive)	104% (inactive) and 20.8% (inactive)	102% (inactive) and 23.3% (inactive)	99.9% (inactive) and 31.5% (inactive)	96.1% (inactive) and 26.2% (inactive)	98.7% (inactive) and 48% (inactive)	113% (inactive) and 19.3% (inactive)	102% (inactive) and 30.8% (inactive)	99.8% (inactive) and 43.8% (inactive)	109% (inactive) and 32.6% (inactive)	110% (inactive) and 51% (inactive)	95.6% (inactive) and 68.4% (inactive)	95.1% (inactive) and 34.9% (inactive)	94.5% (inactive) and 51.5% (inactive)	111% (inactive) and 64.6% (inactive)	103% (inactive) and 52.6% (inactive)	93.6% (inactive) and 40.7% (inactive)	98.9% (inactive) and 27.8% (inactive)	120% (inactive) and 16.7% (inactive)	117% (inactive) and 42.3% (inactive)
CC(C)Oc1ccc2cc(-c3nn(CC4CCNCC4)c4ncnc(N)c34)ccc2c1	61.9% (inactive) and -7.35% (active)	37.9% (inactive) and -13.1% (active)	59% (inactive) and -38.7% (active)	92.7% (inactive) and 24.8% (inactive)	77.7% (inactive) and -11.9% (active)	65.1% (inactive) and 16.6% (inactive)	59.8% (inactive) and -94.4% (active)	-65.3% (active)	69.8% (inactive) and -80.3% (active)	79.1% (inactive) and -85.7% (active)	100% (inactive)	97.4% (inactive) and 26.2% (inactive)	79.7% (inactive)	71.6% (inactive) and 36.9% (inactive)	82.2% (inactive) and 14.6% (inactive)	88.1% (inactive) and 14.1% (inactive)	106% (inactive) and 31% (inactive)	60.6% (inactive) and -23% (active)	29% (inactive) and -23.8% (active)	75% (inactive) and 16.7% (inactive)
